# Assay outcomes deposited in PubChem by National Center for Advancing Translational Sciences (NCATS).
# D1 agonist – activates the human D1 dopamine receptor; activation, % at 2 µM; 360,000 compounds, 1% hits; AID 504660; HEK293 T-REx D1 cells, calcium flux, agonist mode; P21728; note: 0% is about no effect
#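 Tetracycline-induced HEK293 TREx D1 cells, force-coupled to calcium signalling, were dye-loaded with a no-wash calcium kit. Compound was pin-added after a 10 s baseline. Fluorescence was read kinetically at 1 cycle/s for 180 s, with calcium rises flagged as agonism.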
# TRHR enhancer – allosterically enhances the human TRH receptor. TRHR cells, fluo-8 calcium fluorescence, EC20 TRH enhancement. enhancement, % at 2 µM. 360,000 compounds, 0.66% hits. AID 493056; in the data active = enhancement above about 30%; note: 0% is about no effect
# Target sequence (P34981 whole entry, looked up): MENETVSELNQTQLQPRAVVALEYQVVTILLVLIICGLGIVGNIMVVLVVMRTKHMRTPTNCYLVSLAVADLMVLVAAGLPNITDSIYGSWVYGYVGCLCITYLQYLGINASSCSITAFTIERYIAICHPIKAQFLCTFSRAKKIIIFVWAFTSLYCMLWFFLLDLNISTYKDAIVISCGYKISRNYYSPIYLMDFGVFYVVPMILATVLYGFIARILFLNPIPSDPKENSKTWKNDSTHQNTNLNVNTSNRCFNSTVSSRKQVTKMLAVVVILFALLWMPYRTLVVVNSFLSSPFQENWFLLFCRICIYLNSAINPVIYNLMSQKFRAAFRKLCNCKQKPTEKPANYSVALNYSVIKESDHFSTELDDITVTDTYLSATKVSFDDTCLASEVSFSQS
#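 TRHR-expressing cells loaded with fluo-8 calcium dye were read kinetically (ex 480/em 530) during compound addition, then stimulated with an EC20 of TRH (10 nM final). Enhancement of the Gq-mediated intracellular calcium response was scored.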
# D1 PAM – human D1 dopamine receptor positive modulation; potentiation, % at 10 µM; P21728; HEK293 TREx D1 cells, calcium flux, dopamine EC20 potentiation; 360,000 compounds, 0.036% hits; AID 504651; in the data active = potentiation above about 30%; note: 0% is about no effect
# D1 antag – antagonists of human D1 dopamine receptor; P21728; HEK293 TREx D1 cells, calcium flux, dopamine EC80; stronger effect = lower value; activity change, negative = inhibition, % at 10 µM; 360,000 compounds, 3.2% hits; AID 504652; in the data active = activity change below about -30%; note: % is set by controls: 0 for no effect and ±100 for the full control effect
#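 Cells carrying a force-coupled, tetracycline-inducible human D1 receptor report calcium flux. Each well gets a 10 s baseline, compound with 180 s monitoring, then an EC80 dopamine stimulus with a second 180 s kinetic read.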
# TRHR agonist – activates the human TRH receptor | AID 493084 | TRHR cells, calcium flux fluo-8, FDSS agonist mode | activation, % at 2 µM | P34981 | 360,000 compounds, 0.18% hits; note: 0% is about no effect
#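 TRHR-expressing cells loaded with fluo-8 calcium dye; 23 nL library compound pin-transferred, kinetic FDSS fluorescence (Ex 480/Em 530) recorded about 180 s for agonist-induced calcium release, before a 10 nM TRH EC20 addition for potentiator mode.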
# Starred values were filed as active, the others as inactive; . = not tested or not shown. An excerpt weighted towards active compounds, which were near 4.7% of everything screened. Cut-off read from the data, not from the text of the source, unless noted: active = activation above about 30%; inactive = the rest.
SMILES,D1 agonist,TRHR enhancer,D1 PAM,D1 antag,TRHR agonist
O=C(CNc1cc(S(=O)(=O)N2CCCC2)ccc1OCC(F)(F)F)Nc1cc(Cl)cc(Cl)c1,4.1,4.0,-0.9,3.4,0.9
CCc1ccc(Sc2cc(C(=O)NC(C)CC)c3ccccc3n2)cc1 (stereo unspecified),0.9,-4.1,-0.9,-27.3,0.5
O=C(COC(=O)c1cc(Cl)ccc1O)Nc1ccc2c(c1)OCCO2,1.4,-4.4,-1.3,-9.2,-0.2
CCNc1nc2c(c(=O)[nH]c(=O)n2C)n1CC(O)COc1ccc(Cl)cc1Cl (stereo unspecified),-1.6,6.1,-2.4,2.8,-0.6
C=CCOC(=O)/C(=C\c1ccccc1)NC(=O)c1ccco1,3.4,7.0,-4.0,-43.1*,0.1
Cc1ccc(-n2ncc3c(NNC(=O)c4ccccc4C)ncnc32)cc1,-2.0,1.5,0.1,-35.9*,-0.3
O=C1Nc2ccc(Cl)cc2C12Nc1ccccc1-c1nnc(SCc3ccccc3F)nc1O2 (stereo unspecified),3.2,3.7,-11.3,-44.9*,-1.1
Cc1noc(C)c1S(=O)(=O)N(CC(=O)NCc1ccccc1)c1ccc(C(C)C)cc1,5.3,-16.0,-1.4,10.2,0.8
Cc1ccc(C)c(NC(=O)Cn2nc(-c3ccccc3)nc2-c2ccccc2)c1,-1.0,6.9,-1.3,-33.2*,0.3
N#C/C(=C\c1cccs1)Sc1nc2ccccc2s1,8.3,-6.2,-6.8,-34.7*,1.8
COc1ccc(-c2cc(C(=O)O)n(Cc3ccccc3)n2)cc1,1.1,11.5,1.4,-7.8,0.1
S=C1NCN(CCc2ccccc2)CN1Cc1ccccc1,53.4*,14.3,-5.5,0.5,-0.1
COc1ccc(-c2nc(C)c(CCNC(=O)c3cccc(C)c3)s2)cc1OC,-0.4,-2.3,-5.0,11.4,-1.4
Cc1ccc(-c2n[nH]c(=S)c3ccccc23)cc1,2.8,-7.6,-5.5,-34.9*,-1.4
C=CCNC(=O)c1ccc(CN2CCC(Cc3ccccc3)CC2)cc1,6.4,-0.7,-12.3,-58.3*,0.4
COc1ccc2c(c1)c1c(c(=O)n(Cc3ccccc3)c(=O)n1CC(=O)Nc1ccc(C)cc1C)n2C,-1.0,3.0,-1.4,-65.3*,-0.5
O=C(NCCCCc1ccccc1)c1ccccc1F,2.3,-0.8,-2.2,-11.8,-1.2
O=S(=O)(Nc1cccc2c1CCCC2)c1cccc(C(F)(F)F)c1,5.7,-7.1,1.9,-9.1,-2.1
CCCCn1c(=N)n(CC(O)COc2ccc(C)cc2)c2ccccc21 (stereo unspecified),27.4,3.9,-6.5,4.5,2.2
CC(=O)c1c(C)nc2ccc(Br)cc2c1-c1ccccc1,1.4,-9.4,0.6,-3.9,-1.7
S=C(NCc1ccccc1)Nc1ccncc1,7.7,0.7,-17.4,-55.9*,0.5
CSc1ccc(CN(C)C(=O)c2cc(S(=O)(=O)NCc3ccccc3)ccc2C)cc1,3.0,-4.3,-13.2,5.3,0.1
O=C(C1CCN(S(=O)(=O)c2ccc(Cl)cc2)CC1)N1CCN(c2ccccn2)CC1,0.7,-7.1,-5.5,-11.8,0.4
O=C(O)Cn1cc(/C=N/NC(=O)c2cc3cc(Br)ccc3o2)c2ccccc21,0.7,-4.9,4.3,-33.1*,0.4
CCN(CC)S(=O)(=O)c1ccc(C(=O)OCCN2C(=O)c3cccc4c(N5CCOCC5)ccc(c34)C2=O)cc1,15.3,2.9,-7.2,-23.4,5.4
SMILES,D1 agonist,TRHR enhancer,D1 PAM,D1 antag,TRHR agonist
CN(C)c1ccc(NC(=O)c2ccc3nsnc3c2)cc1,0.6,5.6,-7.2,6.0,-1.1
Cc1c(NC(=O)Nc2ccc3c(c2)OCO3)cccc1[N+](=O)[O-],13.7,-1.0,-10.3,-44.4*,0.6
O=C(c1ccco1)N1CCc2[nH]nc(-c3ccc(Cl)cc3)c2C1,2.8,6.8,0.9,-30.4*,-0.5
CCn1ccc2c(OCC(=O)Nc3ccc(C)c(Cl)c3)cccc2c1=O,1.4,2.5,1.2,.,-0.1
COCCCNC(=O)COc1ccc(Br)cc1Cl,1.3,11.8,-2.0,-34.0*,0.1
CCCc1cc(-c2n[nH]c(=S)n2CC)cs1,2.3,-1.8,-11.5,-14.8,-0.6
COC(=O)CSc1cccc2c1C(=O)CC2c1ccccc1 (stereo unspecified),6.7,-5.9,-5.0,-33.1*,-0.8
Cc1ccccc1CNc1ncnc2cc(Cl)ccc12,5.7,-2.1,2.0,-7.2,0.2
C=CCn1c(CCCOc2ccc(Cl)cc2Cl)n[nH]c1=S,4.0,-4.3,-3.8,-45.8*,-0.3
COCCCNC(=O)CCc1c(C)c2cc3c(C)coc3cc2oc1=O,7.3,1.0,-3.5,-56.5*,-0.5
CCSc1nsc(NC(=O)Nc2cccc(F)c2)n1,42.0*,-3.4,-6.5,-44.5*,6.7
c1ccc(CNc2ncnc3c2cnn3Cc2ccccc2)cc1,51.8*,-0.6,-9.0,-15.3,8.4
Cc1cccc(C)c1OCCN1C(=O)NC(C)(c2ccccc2)C1=O (stereo unspecified),4.9,39.6*,-0.4,0.9,0.5
COc1ccc(N2CC(C(=O)Nc3c4c(nn3-c3ccccc3)CS(=O)(=O)C4)CC2=O)cc1 (stereo unspecified),1.1,-3.5,-7.3,-51.7*,0.4
Cc1ccc(Cl)cc1NC(=O)C(Cc1ccccc1)NS(=O)(=O)c1cccc2nsnc12 (stereo unspecified),1.1,-3.2,12.7,18.6,-1.2
c1ccc(OCCOc2cccc3cccnc23)cc1,5.2,-3.4,-7.0,-4.3,2.0
COc1ccc(OC)c(-c2cc(C(=O)Nc3c(C)nn(Cc4ccccc4)c3C)no2)c1,4.0,-1.8,0.7,-43.6*,-0.9
COc1ccc(-n2c(O)c(/C=N/NS(=O)(=O)c3ccc(C)cc3)c3ccccc3c2=O)cc1OC,53.1*,1.7,1.1,-6.2,23.1
Cc1cc(C)n(C(C)CC(=O)NCc2ccccc2C)n1 (stereo unspecified),1.6,0.8,-4.2,2.3,0.9
c1ccc(CSc2snnc2-c2ccccc2)cc1,1.2,-1.9,5.5,-17.0,0.5
CC1=C(C(=O)OC2CCCCCC2)C(c2ccc(C)o2)C2=C(CCCC2=O)N1 (stereo unspecified),-1.6,-5.4,-8.8,-32.9*,0.0
CCC(=O)N1CCc2cc(Br)cc(S(=O)(=O)CCC(=O)Nc3ccc(Cl)cc3)c21,2.2,-2.1,1.0,-5.0,1.7
CC(=O)Nc1nonc1NC(=O)CSC1=NCCS1,-0.7,31.4*,4.8,16.3,0.2
Cc1cc(NC(=O)NCC(F)(F)F)no1,0.4,-1.7,-2.2,1.9,-0.1
